Data: PubChem BioAssay (EPA / NIEHS)
Results filed as inconclusive are left out. Active and inactive are the calls of the source. Rule for the calls, unless noted: active = hit-call score of the fitted dose curve at least 0.9, where 1 is the maximum; inconclusive = response in the unintended direction; inactive = score below 0.9.

Columns and labels:
[1] = molecular target: Hepatocyte nuclear factor 3-beta (Homo sapiens) (UniProt Q9Y261); assay: ATG_FoxA2_CIS: Attagene CIS-FACTORIAL HepG2 Assay for human Forkhead box A2 (FOXA2) (AID 2282942; active = hit-call score of the fitted dose curve at least 0.9, where 1 is the maximum; inactive = score below 0.9); settings: HepG2 cis-reporter transcription factor activity, 24 h; actives raise or lower the signal
Method in brief: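 Readout: fluorescent reporter transcripts resolved by capillary electrophoresis after RT-PCR. Transiently transfected HepG2, 24 h compound exposure, endogenous TF activity at cis promoter elements. Gain or loss of signal fitted relative to DMSO.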

[2] = molecular target: Hepatocyte nuclear factor 6 (Homo sapiens) (UniProt Q9UBC0); assay: ATG_HNF6_CIS: Attagene CIS-FACTORIAL HepG2 Assay for human Hepatocyte Nuclear Factor 6 (HNF6) (AID 2282952; active = hit-call score of the fitted dose curve at least 0.9, where 1 is the maximum; inactive = score below 0.9); settings: HepG2 Attagene cis-factorial HNF6 reporter transcription; actives raise or lower the signal
Method in brief: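 Twenty-four-hour chemical treatment of reporter-transfected HepG2 cells precedes RNA isolation, DNase-treated reverse transcription and PCR of reporter sequences. Labelled fragments are sized by capillary electrophoresis and fitted bidirectionally versus DMSO.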

[3] = ATG_RORE_CIS: Attagene CIS-FACTORIAL HepG2 Assay for human RAR-related Orphan Receptor Element (RORE) (AID 2282959; active = hit-call score of the fitted dose curve at least 0.9, where 1 is the maximum; inactive = score below 0.9); settings: HepG2 Attagene cis-factorial RORE reporter, mRNA; actives raise or lower the signal
Method in brief: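 Readout: fluorescent reporter mRNA by RT-PCR plus capillary electrophoresis, 24 h after dosing transfected HepG2 cells. Endogenous transcription factor activity on a cis promoter element is measured. Gain or loss of signal fitted against DMSO.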

[4] = ATG_TGFb_CIS: Attagene CIS-FACTORIAL HepG2 Assay for human Transforming Growth Factor (TGF) (AID 2282967; active = hit-call score of the fitted dose curve at least 0.9, where 1 is the maximum; inactive = score below 0.9); settings: HepG2 Attagene CIS TGFb reporter, mRNA transcription; actives raise or lower the signal
Method in brief: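 Transcript-level reporter readout: HepG2 transfectants, 24 h exposure, RNA to cDNA, reporter-specific PCR, fluorescent primer extension, capillary sizing against ROX standards. Gain- or loss-of-signal relative to DMSO.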

[5] = ATG_GAL4_TRANS: Attagene TRANS-FACTORIAL HepG2 Assay for GAL4 (Internal Marker) (AID 2282976); settings: HepG2 Attagene TRANS GAL4 internal marker reporter
Method in brief: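 Liver HepG2 line bearing multiplexed GAL4-UAS reporter constructs; 24 h chemical treatment. Transcripts were quantified as fluorescent fragments on capillary electrophoresis after RT-PCR and HpaI cut, with activity fitted upward from DMSO.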

[6] = molecular target: Hepatocyte nuclear factor 4-alpha (Homo sapiens) (UniProt P41235); assay: ATG_HNF4a_TRANS: Attagene TRANS-FACTORIAL HepG2 Assay for human Hepatocyte Nuclear Factor 4 alpha (HNF4a) (AID 2282982); settings: HepG2 HNF4a transactivation reporter, mRNA readout
Method in brief: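 Using HepG2 liver cells transfected with GAL4-UAS reporter units, chemical-induced mRNA increases were assessed after 24 hours. Fluorescent RT-PCR fragments were separated by capillary electrophoresis and compared with DMSO negative controls.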

[7] = ATG_M_32_TRANS: Attagene TRANS-FACTORIAL HepG2 Assay for M32 Transcription Factor (Internal Marker) (AID 2282984); settings: HepG2 Attagene TRANS M32 internal marker reporter;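 note: transcript level of a background control reporter unit measured by RT-PCR and capillary electrophoresis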
Method in brief: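 Fluorescence-detected mRNA induction, HepG2 liver cells, 24 h after dosing. Multiple GAL4-UAS reporter units introduced by transient transfection; background-control endpoint analysed for gain of signal against DMSO.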

[8] = molecular target: Nuclear respiratory factor 1 (Homo sapiens) (UniProt Q16656); assay: ATG_NRF1_CIS: Attagene CIS-FACTORIAL HepG2 Assay for human Nuclear Respiratory Factor 1 (NRF1) Orphan Gene (AID 2282987; active = hit-call score of the fitted dose curve at least 0.9, where 1 is the maximum; inactive = score below 0.9); settings: HepG2 NRF1 cis-element reporter, Attagene multiplex; actives raise or lower the signal
Method in brief: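 Endogenous NRF1-driven reporter transcription measured in transiently transfected human HepG2 liver cells. Readout: reporter mRNA by RT-PCR and capillary electrophoresis with fluorescence detection, 24 h post-dosing. Gain or loss of signal fitted relative to DMSO baseline.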

[9] = ATG_NF_kB_CIS: Attagene CIS-FACTORIAL HepG2 Assay for human Nuclear Factor Kappa B (NF-kB) (AID 2282991; active = hit-call score of the fitted dose curve at least 0.9, where 1 is the maximum; inactive = score below 0.9); settings: HepG2 Attagene cis-factorial NF-kB reporter mRNA; actives raise or lower the signal
Method in brief: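 Read-out: reporter transcript levels quantified by RT-PCR plus capillary electrophoresis of 6-FAM-labelled, HpaI-cut fragments. Transfected HepG2 cells, 24 h compound exposure, endogenous NF-kB-driven cis element; gain or loss scored versus DMSO.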

[10] = molecular target: human Retinoid X Receptor beta (RXRb), RXRB (gene 6257) (UniProt P28702); assay: ATG_RXRb_TRANS: Attagene TRANS-FACTORIAL HepG2 Assay for human Retinoid X Receptor beta (RXRb) (AID 2283013)
Method in brief: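 Read-out: reporter mRNA induction via RT-PCR plus capillary electrophoresis fluorescence, analysed as signal increase relative to DMSO. Cells were human HepG2, transiently transfected with GAL4-UAS reporter constructs and chimeric receptor-Gal4 fusions, dosed for 24 h.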

[11] = molecular target: human Thyroid Receptor alpha (THRa1), THRA (gene 7067) (UniProt P10827); assay: ATG_THRa1_TRANS: Attagene TRANS-FACTORIAL HepG2 Assay for human Thyroid Receptor alpha (THRa1) (AID 2283014)
Method in brief: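 Measured here is mRNA from a GAL4-UAS reporter in transfected HepG2 cells carrying a Gal4-fused receptor, 24 h post-dose. DMSO served as negative control and baseline.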

[12] = TOX21_p53_BLA_p2_viability: Viability Assessment in the Tox21 HCT-116 p53 Agonism Beta-lactamase Assay, Phase 2 (AID 2283591);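 note: compound exposure lasted 16 h at 37 °C; actives lower the ATP signal meaning cytotoxicity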
Method in brief: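 HCT-116 p53-bla cells (4000/well) rested 5 h at 37C, then received compounds in DMSO (217-fold dilution) for 16 h at 37C, 5% CO2. After the CCF4 read, CellTiter-Glo was added; ATP luminescence was read after 30 min at room temperature.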

[13] = molecular target: Cellular tumor antigen p53 (Homo sapiens) (UniProt P04637); assay: TOX21_p53_BLA_p2_ratio: Tox21 HCT-116 p53 Agonism Beta-lactamase Assay, Ratio, Phase 2 (AID 2283592)
Method in brief: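 DMSO-normalized, positive-direction endpoint derived from the 460 nm/530 nm FRET ratio in HCT116 p53 beta-lactamase reporter cells exposed 16 h at 37C and loaded with CCF4-AM for 2 h.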

[14] = molecular target: Cellular tumor antigen p53 (Homo sapiens) (UniProt P04637); assay: TOX21_p53_BLA_p3_ratio: Tox21 HCT-116 p53 Agonism Beta-lactamase Assay, Ratio, Phase 3 (AID 2283596)
Method in brief: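 Cells were seeded at 4000/well, rested 5 h at 37C, then dosed with DMSO compound solutions (217-fold dilution) for 16 h. CCF4-AM substrate was loaded for 2 h at room temperature, and the 460/530 nm emission ratio was fitted for gain of signal versus DMSO.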

[15] = molecular target: Cellular tumor antigen p53 (Homo sapiens) (UniProt P04637); assay: TOX21_p53_BLA_p5_ratio: Tox21 HCT-116 p53 Agonism Beta-lactamase Assay, Ratio, Phase 5 (AID 2283599)
Method in brief: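 HCT-116 cells carrying a p53-inducible beta-lactamase reporter were seeded at 4000 cells/well and dosed after 5 h with compound in DMSO (217-fold dilution). After 16 h at 37C, CCF4-AM substrate was added for 2 h, and the 460/530 nm emission ratio was scored as gain-of-signal versus DMSO.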

[16] = TOX21_p53_BLA_p5_viability: Viability Assessment in the Tox21 HCT-116 p53 Agonism Beta-lactamase Assay, Phase 5 (AID 2283600)
Method in brief: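 Here cell health was gauged by ATP levels in wells holding 4000 cells, each treated 16 h with DMSO-delivered compounds at 217-fold dilution; reduced luminescence marked toxicity.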

[17] = molecular target: Cellular tumor antigen p53 (Homo sapiens) (UniProt P04637); assay: TOX21_p53_BLA_p4_ratio: Tox21 HCT-116 p53 Agonism Beta-lactamase Assay, Ratio, Phase 4 (AID 2283601)
Method in brief: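 HCT116 cells carrying an inducible beta-lactamase reporter were plated at 4000 cells/well, rested 5 h, then exposed to compounds in DMSO (217-fold dilution) for 16 h at 37C. CCF4-AM substrate was loaded 2 h at room temperature; 460/530 nm emission ratio scored gain-of-signal versus DMSO.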

[18] = molecular target: Nuclear receptor subfamily 4 group A member 2 (Homo sapiens) (UniProt P43354); assay: ATG_NURR1_TRANS: Attagene TRANS-FACTORIAL HepG2 Assay for human Nuclear Receptor Related Protein 1 (NURR1) (AID 2282985); settings: HepG2 Attagene TRANS reporter, mRNA readout
Method in brief: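 Chimeric NR-Gal4 proteins were expressed in human HepG2 cells bearing GAL4-UAS reporter units, and induced reporter mRNA was quantified 24 h post-dosing by RT-PCR and capillary electrophoresis.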

[19] = molecular target: Retinoic acid receptor RXR-alpha (Homo sapiens) (UniProt P19793); assay: ATG_RXRa_TRANS: Attagene TRANS-FACTORIAL HepG2 Assay for human Retinoid X Receptor alpha (RXRa) (AID 2283012)
Method in brief: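 Read-out: fluorescent reporter-transcript fragments quantified by capillary electrophoresis after RT-PCR. Transiently transfected HepG2 cells carrying GAL4-UAS reporters and NR-GAL4 chimeras were exposed to chemical for 24 h; activity scored as increase over DMSO.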

[20] = TOX21_p53_BLA_p4_viability: Viability Assessment in the Tox21 HCT-116 p53 Agonism Beta-lactamase Assay, Phase 4 (AID 2283597);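 note: hits lower the luminescence signal meaning cytotoxicity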
Method in brief: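 In this multiplexed secondary endpoint, HCT116 cells (4000 per well, compound at 5 h, 16 h treatment) received CellTiter-Glo after the beta-lactamase read. Luminescence after 30 min RT reflects ATP, and falling signal marks cytotoxicity.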

Measured: AC50

Chain of Hepatocyte nuclear factor 4-alpha (Homo sapiens) (P41235 whole entry, looked up, the tested form may be a part): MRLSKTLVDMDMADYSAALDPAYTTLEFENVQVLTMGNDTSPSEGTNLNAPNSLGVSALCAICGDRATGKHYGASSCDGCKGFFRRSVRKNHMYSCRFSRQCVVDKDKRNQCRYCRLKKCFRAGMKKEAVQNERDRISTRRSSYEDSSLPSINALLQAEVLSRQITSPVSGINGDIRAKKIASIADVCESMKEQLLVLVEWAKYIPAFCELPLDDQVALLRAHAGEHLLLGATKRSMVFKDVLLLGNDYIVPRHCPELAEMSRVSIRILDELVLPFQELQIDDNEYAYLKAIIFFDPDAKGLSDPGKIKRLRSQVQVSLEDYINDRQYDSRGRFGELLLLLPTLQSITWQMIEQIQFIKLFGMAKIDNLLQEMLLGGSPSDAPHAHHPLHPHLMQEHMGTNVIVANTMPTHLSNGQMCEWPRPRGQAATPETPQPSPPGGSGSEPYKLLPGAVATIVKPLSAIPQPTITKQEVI
Chain of Hepatocyte nuclear factor 3-beta (Homo sapiens) (Q9Y261 whole entry, looked up): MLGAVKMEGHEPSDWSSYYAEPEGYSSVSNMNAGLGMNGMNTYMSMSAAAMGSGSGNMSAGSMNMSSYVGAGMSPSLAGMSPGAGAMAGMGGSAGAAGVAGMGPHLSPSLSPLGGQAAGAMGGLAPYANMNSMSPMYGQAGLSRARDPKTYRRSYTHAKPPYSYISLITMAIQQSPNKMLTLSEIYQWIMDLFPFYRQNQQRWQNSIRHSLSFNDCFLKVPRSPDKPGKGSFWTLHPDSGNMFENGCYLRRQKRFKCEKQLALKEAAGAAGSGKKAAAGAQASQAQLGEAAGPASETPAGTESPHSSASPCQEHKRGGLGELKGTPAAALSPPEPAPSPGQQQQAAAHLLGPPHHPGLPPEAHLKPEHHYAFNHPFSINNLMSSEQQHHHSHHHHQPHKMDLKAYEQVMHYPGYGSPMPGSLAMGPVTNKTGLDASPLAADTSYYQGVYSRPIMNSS
Chain of human Thyroid Receptor alpha (THRa1), THRA (gene 7067) (P10827 whole entry, looked up, the tested form may be a part): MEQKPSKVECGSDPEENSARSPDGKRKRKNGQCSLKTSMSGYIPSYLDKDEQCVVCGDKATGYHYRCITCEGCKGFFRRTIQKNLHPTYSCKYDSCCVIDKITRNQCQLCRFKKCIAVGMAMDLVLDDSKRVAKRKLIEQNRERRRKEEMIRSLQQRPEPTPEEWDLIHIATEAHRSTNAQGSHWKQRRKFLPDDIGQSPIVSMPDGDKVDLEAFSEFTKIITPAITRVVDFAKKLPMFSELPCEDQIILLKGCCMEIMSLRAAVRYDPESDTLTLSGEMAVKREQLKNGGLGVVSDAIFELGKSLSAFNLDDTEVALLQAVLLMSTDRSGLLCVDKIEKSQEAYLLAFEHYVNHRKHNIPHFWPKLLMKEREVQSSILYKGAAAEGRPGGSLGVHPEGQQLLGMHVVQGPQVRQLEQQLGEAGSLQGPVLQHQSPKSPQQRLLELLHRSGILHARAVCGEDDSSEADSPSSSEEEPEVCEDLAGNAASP
Chain of Hepatocyte nuclear factor 6 (Homo sapiens) (Q9UBC0 whole entry, looked up, the tested form may be a part): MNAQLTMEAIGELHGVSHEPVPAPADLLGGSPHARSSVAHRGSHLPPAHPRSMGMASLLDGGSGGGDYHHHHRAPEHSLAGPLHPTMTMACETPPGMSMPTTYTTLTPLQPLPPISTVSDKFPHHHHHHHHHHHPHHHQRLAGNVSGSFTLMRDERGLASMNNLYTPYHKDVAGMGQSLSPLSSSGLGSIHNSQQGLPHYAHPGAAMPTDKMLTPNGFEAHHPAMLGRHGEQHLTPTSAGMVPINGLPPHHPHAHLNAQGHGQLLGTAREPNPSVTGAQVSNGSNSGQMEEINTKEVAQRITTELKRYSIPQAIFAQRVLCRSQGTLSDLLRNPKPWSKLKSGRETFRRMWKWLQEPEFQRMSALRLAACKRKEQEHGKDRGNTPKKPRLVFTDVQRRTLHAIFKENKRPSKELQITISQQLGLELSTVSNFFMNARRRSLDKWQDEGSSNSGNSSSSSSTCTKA
Chain of Retinoic acid receptor RXR-alpha (Homo sapiens) (P19793 whole entry, looked up, the tested form may be a part): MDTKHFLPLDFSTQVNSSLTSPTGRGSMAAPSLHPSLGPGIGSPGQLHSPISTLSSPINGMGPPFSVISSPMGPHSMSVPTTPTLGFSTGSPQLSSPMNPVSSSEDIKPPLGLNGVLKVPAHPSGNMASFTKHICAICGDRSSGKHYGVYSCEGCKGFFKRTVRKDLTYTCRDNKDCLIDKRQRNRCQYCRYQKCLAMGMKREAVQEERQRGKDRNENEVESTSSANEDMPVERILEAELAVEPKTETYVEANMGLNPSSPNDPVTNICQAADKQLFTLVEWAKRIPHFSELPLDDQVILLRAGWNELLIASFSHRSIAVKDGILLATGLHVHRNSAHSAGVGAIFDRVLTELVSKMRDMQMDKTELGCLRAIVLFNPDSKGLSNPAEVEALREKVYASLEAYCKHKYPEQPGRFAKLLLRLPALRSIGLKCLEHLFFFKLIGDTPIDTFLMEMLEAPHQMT
Chain of human Retinoid X Receptor beta (RXRb), RXRB (gene 6257) (P28702 whole entry, looked up, the tested form may be a part): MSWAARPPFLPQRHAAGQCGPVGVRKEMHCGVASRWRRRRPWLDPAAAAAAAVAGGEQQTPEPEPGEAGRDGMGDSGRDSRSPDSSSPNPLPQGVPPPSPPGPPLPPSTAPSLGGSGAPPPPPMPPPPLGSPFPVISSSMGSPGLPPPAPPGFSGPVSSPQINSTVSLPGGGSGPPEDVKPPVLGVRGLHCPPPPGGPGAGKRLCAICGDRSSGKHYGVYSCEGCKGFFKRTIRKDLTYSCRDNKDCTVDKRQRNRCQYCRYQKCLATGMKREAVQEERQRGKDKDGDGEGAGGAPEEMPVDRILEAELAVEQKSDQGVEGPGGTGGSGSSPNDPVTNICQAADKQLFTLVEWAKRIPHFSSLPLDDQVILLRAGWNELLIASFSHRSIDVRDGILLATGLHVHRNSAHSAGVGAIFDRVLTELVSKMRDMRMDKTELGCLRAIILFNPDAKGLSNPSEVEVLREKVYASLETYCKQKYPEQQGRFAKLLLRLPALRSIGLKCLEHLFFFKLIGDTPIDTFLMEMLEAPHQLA
Chain of Nuclear receptor subfamily 4 group A member 2 (Homo sapiens) (P43354 whole entry, looked up, the tested form may be a part): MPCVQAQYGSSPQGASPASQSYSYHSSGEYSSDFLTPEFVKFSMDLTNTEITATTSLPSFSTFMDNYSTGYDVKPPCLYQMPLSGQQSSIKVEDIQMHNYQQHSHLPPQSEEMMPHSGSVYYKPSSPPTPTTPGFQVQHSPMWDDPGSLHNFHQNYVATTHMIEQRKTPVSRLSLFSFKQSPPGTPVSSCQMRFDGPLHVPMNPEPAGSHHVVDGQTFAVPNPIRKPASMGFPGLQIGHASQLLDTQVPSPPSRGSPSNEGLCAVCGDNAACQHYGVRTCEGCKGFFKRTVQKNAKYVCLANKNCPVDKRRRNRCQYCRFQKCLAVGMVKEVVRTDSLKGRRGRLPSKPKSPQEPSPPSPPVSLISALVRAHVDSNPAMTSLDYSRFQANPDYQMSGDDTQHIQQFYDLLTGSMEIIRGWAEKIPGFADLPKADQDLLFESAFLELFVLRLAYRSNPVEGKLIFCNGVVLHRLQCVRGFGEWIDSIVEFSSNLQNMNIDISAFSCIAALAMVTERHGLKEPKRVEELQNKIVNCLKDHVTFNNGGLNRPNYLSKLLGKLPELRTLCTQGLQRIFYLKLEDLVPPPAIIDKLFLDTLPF
Chain of Cellular tumor antigen p53 (Homo sapiens) (P04637 whole entry, looked up): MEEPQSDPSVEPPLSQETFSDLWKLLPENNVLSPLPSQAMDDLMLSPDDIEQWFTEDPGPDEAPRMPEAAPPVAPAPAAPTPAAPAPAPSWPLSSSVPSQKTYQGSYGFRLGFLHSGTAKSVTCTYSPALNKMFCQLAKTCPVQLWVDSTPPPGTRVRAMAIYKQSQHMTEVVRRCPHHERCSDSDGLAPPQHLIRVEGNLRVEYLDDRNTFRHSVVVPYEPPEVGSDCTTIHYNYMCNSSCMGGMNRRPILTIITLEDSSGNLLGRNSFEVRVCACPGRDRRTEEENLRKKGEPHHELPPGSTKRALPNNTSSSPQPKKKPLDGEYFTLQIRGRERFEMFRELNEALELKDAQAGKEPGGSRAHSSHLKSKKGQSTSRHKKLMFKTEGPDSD
Chain of Nuclear respiratory factor 1 (Homo sapiens) (Q16656 whole entry, looked up): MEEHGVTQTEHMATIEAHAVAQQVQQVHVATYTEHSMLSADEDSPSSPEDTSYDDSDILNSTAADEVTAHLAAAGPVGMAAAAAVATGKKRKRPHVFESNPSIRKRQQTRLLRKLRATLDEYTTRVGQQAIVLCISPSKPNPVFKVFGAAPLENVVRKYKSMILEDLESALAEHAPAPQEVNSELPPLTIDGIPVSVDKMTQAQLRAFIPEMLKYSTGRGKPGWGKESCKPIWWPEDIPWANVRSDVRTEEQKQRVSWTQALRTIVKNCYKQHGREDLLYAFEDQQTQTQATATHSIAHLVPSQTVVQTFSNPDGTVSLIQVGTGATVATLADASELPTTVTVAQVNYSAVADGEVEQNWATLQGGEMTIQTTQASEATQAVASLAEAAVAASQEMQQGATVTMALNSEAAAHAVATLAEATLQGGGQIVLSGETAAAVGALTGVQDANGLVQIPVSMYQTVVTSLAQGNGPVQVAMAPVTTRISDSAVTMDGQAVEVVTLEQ

O=C(CC(C(=O)OC1CCCCC1)S(=O)(=O)O)OC1CCCCC1 (configuration not stated)
not listed: [18] | [19] | [20]
inactive: all other assays above

CC/C=C\CC/C=C/C(OCC)OCC
inactive: [1] | [3] | [6] | [7] | [18] | [11] | [15]
active: [9] 100 µM

CCCCCCCCCCCCCC
not listed: [3] | [6] | [8] | [11] | [13] | [16] | [20]
inactive: all other assays above

Cc1cc(-n2nc3ccc(Cl)cc3n2)c(O)c(C(C)(C)C)c1
inactive: [2] | [3] | [4] | [5] | [6] | [18] | [19] | [13] | [14] | [15]

Nc1nnc(-c2ccc([N+](=O)[O-])o2)o1
active: [13] 85.7 µM | [17] 70.1 µM
not listed: [3] | [4] | [5] | [7] | [11] | [19]
inactive: all other assays above

CC/C=C\CC1=C(C)CCC1=O
not listed: [3] | [5] | [11] | [12] | [18] | [20]
inactive: all other assays above

CC1=C(CC=O)C(C)(C)CCC1
not listed: [5] | [6] | [8] | [10] | [11] | [20]
inactive: all other assays above

C=CC(C)(CCC=C(C)C)OC(=O)c1ccccc1 (configuration not stated)
not listed: [1] | [3] | [5] | [6] | [8] | [10] | [20]
inactive: all other assays above

CC[N+](CC)(CC(=O)Nc1c(C)cccc1C)Cc1ccccc1
inactive: [1] | [3] | [4] | [5] | [6] | [7] | [18] | [8] | [19]

CC(=O)CCc1ccccc1
not listed: [1] | [6] | [7] | [10] | [11] | [18] | [19]
inactive: all other assays above

O=[N+]([O-])c1ccc2nc[nH]c2c1
inactive: [2] | [3] | [4] | [18] | [8] | [9] | [11]

CCCCCCOC(=O)CCCCCCCC(=O)OCCCCCC
inactive: [1] | [2] | [5] | [6] | [7] | [18] | [8] | [9] | [10] | [11]
